The values below come from PubChem BioAssay (NCATS).

Each structure is given as a SMILES string. Inconclusive results are not listed. Activity calls are given as the source filed them. Unless noted, calls come from the whole dose curve; as a rule, active = well fitted curve in the direction sought with a large enough effect; inconclusive = small, poorly fitted or top-dose-only effect, or another doubt; inactive = no such curve, though single readings can be large; an effect the other way counts as inactive or inconclusive. Bounds are passed on as bounds.

For experiment [1], the target named is Lysosomal acid glucosylceramidase (Homo sapiens) (UniProt P04062). In words: Glucocerebrosidase-p2 (AID 348; in the data active = potency below about 10 µM; note: potency is the fitted concentration of half-maximal effect). Particulars: purified GBA, blue fluorogenic substrate, 40 min. The essentials:
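Compounds titrated from 0.6 nM upwards against 0.2 nM enzyme in pH 5.9 citric acid/KH2PO4, taurocholate, tween-20; blue fluorogenic substrate 80 uM, 40 min room temperature, stopped and read Ex 365/Em 440 for AC50.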

Experiment [2] in a line: NFAT Signaling Pathway (AID 444; active = well fitted curve in either direction with a large enough effect, not every such curve was filed as active;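 note: carbachol stimulus at about its EC50 of 1 µM final; % is set by controls: 0 for no effect and ±100 for the full control effect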). Particulars: Jurkat NFAT-bla M1, carbachol, beta-lactamase ratio, 5 h; at 7.69 µM (top of the series) unless noted. The essentials: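 Jurkat cells carrying an NFAT-driven β-lactamase reporter and co-transfected muscarinic M1 receptor were treated with compound plus carbachol (1 uM final, an EC50 level) for 5 h at 37 °C. CCF4 loading followed for 1 h at RT; 460/530 nm ratio gave %activity.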

Experiment [3] can be described thus: Stat Signaling Pathway (AID 446; active = well fitted curve in either direction with a large enough effect, not every such curve was filed as active;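 note: ME-180 cervical cancer cells given 40 pM IL-6 alongside compound; SIE-controlled beta-lactamase reporter measured as 460/530 nm FRET emission ratio; % is set by controls: 0 for no effect and ±100 for the full control effect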). Particulars: ME-180 SIE beta-lactamase reporter, IL-6 stimulated, 5 h; at 7.69 µM (top of the series) unless noted. The essentials: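 ME-180 SIE-bla cells; overnight plating; cpd + IL-6 40 pM, 5 h, 37 C; LiveBLAzer 2.5 h RT; 460/530 nm emission ratio. Normalized to 300 pM IL-6 and 125 nM JAK inhibitor controls.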
For experiment [4], the target named is Glucocorticoid receptor (Homo sapiens) (UniProt P04150). Description: GR-GFP Redistribution (AID 450;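 active = compounds whose dose series gives a full or clear partial fitted curve of increased nuclear translocation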; note: potency is the fitted concentration of half-maximal effect). Particulars: U2OS GR-GFP nuclear translocation, laser cytometry, 2 h.
Sequence of Glucocorticoid receptor (Homo sapiens) (P04150 whole entry, looked up, the tested form may be a part): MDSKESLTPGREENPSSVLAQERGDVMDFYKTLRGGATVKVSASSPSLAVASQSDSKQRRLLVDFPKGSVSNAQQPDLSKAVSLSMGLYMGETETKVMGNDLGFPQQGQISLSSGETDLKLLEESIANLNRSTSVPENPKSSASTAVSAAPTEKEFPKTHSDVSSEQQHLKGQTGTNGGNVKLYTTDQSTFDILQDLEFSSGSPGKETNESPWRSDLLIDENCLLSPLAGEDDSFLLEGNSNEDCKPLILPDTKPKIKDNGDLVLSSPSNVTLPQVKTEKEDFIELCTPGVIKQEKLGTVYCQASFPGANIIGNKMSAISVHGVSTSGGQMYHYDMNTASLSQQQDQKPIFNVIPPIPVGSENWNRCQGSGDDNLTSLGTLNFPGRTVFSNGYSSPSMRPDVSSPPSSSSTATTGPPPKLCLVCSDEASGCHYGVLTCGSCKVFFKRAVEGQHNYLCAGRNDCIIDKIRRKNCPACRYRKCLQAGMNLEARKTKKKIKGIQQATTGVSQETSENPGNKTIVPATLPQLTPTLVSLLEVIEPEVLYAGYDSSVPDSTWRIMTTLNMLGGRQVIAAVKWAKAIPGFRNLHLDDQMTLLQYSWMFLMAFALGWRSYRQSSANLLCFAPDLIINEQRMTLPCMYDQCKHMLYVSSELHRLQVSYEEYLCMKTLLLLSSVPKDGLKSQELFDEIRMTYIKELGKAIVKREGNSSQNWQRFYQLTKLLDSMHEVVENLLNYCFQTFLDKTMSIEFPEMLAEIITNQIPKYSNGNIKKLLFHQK
Experiment [5] has the same target. Description: GR-EFC Redistribution (AID 451; calls by dose curve; note: potency is the fitted concentration of half-maximal effect). Particulars: CHO-K1 GR-EFC translocation, beta-gal luminescence, 2 h. The essentials: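 CHO-K1 cells stably expressing nuclear-localized β-gal enzyme acceptor and GR fused C-terminally to the enzyme donor fragment; ligand-driven nuclear translocation restores β-gal by complementation. Compounds titrated up to 46 uM final, 2 h at 37 °C; luminescence read.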

Experiment [6] concerns the target Mitogen-activated protein kinase 10 (Mus musculus) (UniProt Q61831). Description: JNK3 AlphaScreen Assay (AID 530; active = well fitted curve in either direction with a large enough effect, not every such curve was filed as active;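 note: kinase came from lysate of stimulated human HepG2 cells; signal reports phosphorylation of biotinylated GST-cJun 1-79 at Ser73 with 10 µM ATP; % is set by controls: 0 for no effect and ±100 for the full control effect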). Particulars: JNK3 lysate, c-Jun phosphorylation; series mostly up to 57.1 µM. The procedure, abridged: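 Inhibitors reduce antibody binding to phosphorylated biotin-cJun, lowering AlphaScreen luminescence. Lysates from HepG2 cells pre-activated by IL-1beta plus TNF-alpha supplied JNK3; compounds were titrated.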
On the technique in general: In Alpha technology, singlet oxygen from a donor bead excites a nearby acceptor bead.

Experiment [7] addresses 3',5'-cyclic-AMP phosphodiesterase 4B (Homo sapiens) (UniProt Q07343). Description: qHTS Assay for Inhibitors of PDE-IV (AID 607; active = well fitted activation curve with a large enough effect in the main read-out, with a control signal flat, not every such curve was filed as active; note: % of control where 0% means no effect). Particulars: HEK293 ACTOne CNG channel cells, membrane potential fluorescence; series mostly up to 22.9 µM. The procedure, abridged: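 ACTOne HEK293 cells carry a modified cAMP-gated CNG channel and express endogenous PDE4; plated 1000 cells/well, compounds up to 22.9 uM final. Membrane-potential dye fluorescence (ex 535/em 590) was read; parental cells received 10 uM forskolin + 100 uM RO 20-1724.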

Experiment [8] can be described thus: Confirmatory qHTS for small molecule stabilizers of the endoplasmic reticulum resident proteome: Secreted ER Calcium Modulated Protein (SERCaMP) assay (AID 1508628). Note: potency is the fitted concentration of half-maximal effect; nearly all actives have a fitted effect of over 40% in size. Particulars: SERCaMP secreted luciferase ER calcium/proteostasis reporter; series mostly up to 76.3 µM. The essentials:
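SH-SY5Y cells stably expressing GLuc-SERCaMP, treated 16 h with compound (primary 1.53, 7.67, 38.3 uM; confirmation 11 concentrations, up to 76.6 uM), then 100 nM thapsigargin for 4 h. Secreted Gaussia luciferase in medium read by coelenterazine luminescence.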
For orientation: qHTS replaces the single test concentration by a dilution series.

Experiment [9] has as its target Cytochrome P450 1A2 (Homo sapiens) (UniProt P05177). In words: p450-cyp1a2 (AID 410; calls by dose curve; note: potency is the fitted concentration of half-maximal effect). Particulars: recombinant CYP1A2, luciferin-ME demethylation, luminescence; series mostly up to 57 µM. The procedure, abridged: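 Luminescent readout of luciferin formed from Luciferin-ME by human CYP1A2; data normalized against complete inhibition by 57 uM furafylline. Enzyme 20nM, substrate 100uM at Km, 100mM KPO4 buffer, 60 min reaction at room temperature.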

The target of experiment [10] is Cytochrome P450 2C9 (Homo sapiens) (UniProt P11712). In words: qHTS Assay for Inhibitors and Substrates of Cytochrome P450 2C9 (AID 883). Note: potency is the fitted concentration of half-maximal effect; nearly all actives have a fitted effect of over 60% in size. Particulars: recombinant CYP2C9, luciferin-H luminescence, 60 min; series mostly up to 57.1 µM. The essentials:
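CYP2C9 deoxyluciferin hydroxylation, 37C, 60 min with NADPH regeneration; 10nM enzyme, 100uM Luciferin-H (KM). Glo detection reagent stopped reaction; luminescence normalized to sulphaphenazole (57uM) full inhibition.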

In experiment [11] the target is Cytochrome P450 3A4 (Homo sapiens) (UniProt P08684). Description: qHTS Assay for Activators of Cytochrome P450 3A4 (AID 885). Note: nearly all actives have a fitted effect of over 65% in size. Particulars: recombinant CYP3A4, Luciferin-PPXE luminescence, 60 min; series mostly up to 57.1 µM. The procedure, abridged:
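20nM CYP3A4 + 25uM Luciferin-PPXE (=KM), 200mM KPO4; cpd 10 min RT; NADPH regen, 60 min RT; stop w/ detection buffer, 20 min; luminescence. Normalized to 57 uM ketoconazole.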

Experiment [12] can be described thus: Counterscreen qHTS for small molecule stabilizers of the endoplasmic reticulum resident proteome: GLuc-NoTag assay (AID 1508627).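 Note: SH-SY5Y cells given compound then 100 nM thapsigargin to empty ER calcium; 0% = thapsigargin alone and -100% = DMSO vehicle control.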 Particulars: Gaussia luciferase NoTag secretion counterscreen, luminescence, thapsigargin 100 nM for final 4 h; series mostly up to 76.4 µM. The essentials:
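SH-SY5Y cells stably expressing constitutively secreted GLuc (no SERCaMP tag) were pre-incubated 5 h, treated with compound for 19 h, then 100 nM thapsigargin for 4 h at 37C; medium GLuc read by coelenterazine luminescence.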
(A counterscreen serves to expose hits that act by an unwanted route or on another target.)

Experiment [13] deals with Cytochrome P450 3A4 (Homo sapiens) (UniProt P08684). In words: qHTS Assay for Inhibitors and Substrates of Cytochrome P450 3A4 (AID 884). Note: potency is the fitted concentration of half-maximal effect; nearly all actives have a fitted effect of over 50% in size. Particulars: recombinant CYP3A4, Luciferin-PPXE luminescence; series mostly up to 57.1 µM. The procedure, abridged: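 20 nM human CYP3A4 with 25 uM Luciferin-PPXE (at KM) in 200 mM KPO4, preincubated 10 min with compound; NADPH regeneration started a 60 min RT reaction. Luciferin detected by luminescence, normalized to 57 uM ketoconazole as full inhibition.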
Sequence of Cytochrome P450 3A4 (Homo sapiens) (P08684 whole entry, looked up): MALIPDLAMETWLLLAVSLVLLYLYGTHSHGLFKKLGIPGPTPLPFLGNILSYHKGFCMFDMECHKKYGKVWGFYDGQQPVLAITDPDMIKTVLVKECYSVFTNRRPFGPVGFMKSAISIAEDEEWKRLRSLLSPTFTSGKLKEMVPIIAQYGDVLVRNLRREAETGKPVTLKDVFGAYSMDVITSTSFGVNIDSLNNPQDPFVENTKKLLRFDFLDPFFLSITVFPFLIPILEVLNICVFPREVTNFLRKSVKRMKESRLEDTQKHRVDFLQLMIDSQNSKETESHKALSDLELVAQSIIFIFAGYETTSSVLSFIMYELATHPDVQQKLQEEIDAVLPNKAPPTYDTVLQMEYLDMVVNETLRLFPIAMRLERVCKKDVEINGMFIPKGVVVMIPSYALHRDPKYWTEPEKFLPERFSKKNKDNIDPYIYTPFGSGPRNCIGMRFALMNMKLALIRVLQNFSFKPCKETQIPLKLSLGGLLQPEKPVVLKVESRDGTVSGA

A short description of experiment [14]: qHTS Assay for Lipid Storage Modulators (AID 1519; calls by dose curve). Particulars: Drosophila S3 cells, BODIPY lipid droplet/cell ratio, laser cytometry, cells loaded with oleic acid. The essentials:
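Cells seeded at 5,000 per well were treated with compounds over a concentration series and loaded with oleic acid (400 uM, as added). Lipid droplet fluorescence (488 nm excitation, 500-530 nm channel) was read by laser-scanning cytometry and normalized to 20 uM Triacsin C.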

Experiment [15] deals with Dual specificity protein kinase CLK4 (Homo sapiens) (UniProt Q9HAZ1). Description: qHTS Assay for Inhibitors of CDC-like Kinase 4 (ADP-FP Assay) (AID 1795).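 Note: recombinant human CLK4 phosphorylating RS repeat peptide at 1 µM ATP; % is set by controls: 0 for no effect and ±100 for the full control effect; nearly all actives have a fitted effect of over 60% in size.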 Particulars: Transcreener ADP fluorescence polarization; series mostly up to 50 µM. The essentials:
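Kinase activity was measured as ADP production using Transcreener orange tracer (4 nM) and ADP antibody (1 ug/mL) fluorescence polarization, with ADP calculated from a calibration curve. The 1 h reaction contained 6.25 nM Clk4, 1 uM ATP and 100 uM RS peptide at pH 7.5 with Mg2+.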

Experiment [16] has as its target Ubiquitin carboxyl-terminal hydrolase 1 (Homo sapiens) (UniProt O94782). Description: Inhibitors of USP1/UAF1: Pilot qHTS (AID 504865).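 Note: rhodamine fluorescence freed from ubiquitin-rhodamine substrate followed over time; top concentration of the series differs between compounds; % is set by controls: 0 for no effect and ±100 for the full control effect; nearly all actives have a fitted effect of over 35% in size.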 Particulars: purified USP1/UAF1, Ub-rhodamine cleavage fluorescence; series mostly up to 54.9 µM. The procedure, abridged:
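Deubiquitinase activity followed as kinetic rhodamine fluorescence release from 150 nM Ub-Rho. 1 nM USP1/UAF1 with compound, after 15 min room-temperature preincubation, in HEPES pH 7.8 buffer containing TCEP, EDTA, BSA and Tween-20.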

The nature of experiment [17]: Primary qHTS for small molecule stabilizers of the endoplasmic reticulum resident proteome: Secreted ER Calcium Modulated Protein (SERCaMP) assay (AID 1508630). Note: % is set by controls: 0 for no effect and ±100 for the full control effect. Particulars: SH-SY5Y GLuc-SERCaMP (Gaussia luciferase released on ER calcium loss) secretion, thapsigargin, luminescence; series mostly up to 38.4 µM. The procedure, abridged:
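GLuc-SERCaMP-expressing SH-SY5Y cells, pretreated 16 h with compound, are challenged with thapsigargin to empty ER calcium stores; after 4 h, coelenterazine is added directly to the medium and luminescence is imaged.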

Experiment [18] can be described thus: qHTS Assay for Identification of Small Molecule Agonists for Hypoxia Response Element Signaling Pathway (AID 914; active = well fitted activation curve with a large enough effect in the signal ratio, with a control signal flat, not every such curve was filed as active; the % refers to the signal ratio; note: potency is the fitted concentration of half-maximal effect). Particulars: ME-180 (cervical carcinoma) HRE-bla reporter, beta-lactamase ratio, CoCl2, 17 h; activation: stronger effect = higher value. The essentials:
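Reporter activity (beta-lactamase, CCF4 460nm/530nm ratio) in HRE-bla ME-180 cells is recorded after 17 h compound exposure with EC50 CoCl2 at 37 degrees Celsius. AC50 values come from titration data.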

Sequence of Lysosomal acid glucosylceramidase (Homo sapiens) (P04062 whole entry, looked up): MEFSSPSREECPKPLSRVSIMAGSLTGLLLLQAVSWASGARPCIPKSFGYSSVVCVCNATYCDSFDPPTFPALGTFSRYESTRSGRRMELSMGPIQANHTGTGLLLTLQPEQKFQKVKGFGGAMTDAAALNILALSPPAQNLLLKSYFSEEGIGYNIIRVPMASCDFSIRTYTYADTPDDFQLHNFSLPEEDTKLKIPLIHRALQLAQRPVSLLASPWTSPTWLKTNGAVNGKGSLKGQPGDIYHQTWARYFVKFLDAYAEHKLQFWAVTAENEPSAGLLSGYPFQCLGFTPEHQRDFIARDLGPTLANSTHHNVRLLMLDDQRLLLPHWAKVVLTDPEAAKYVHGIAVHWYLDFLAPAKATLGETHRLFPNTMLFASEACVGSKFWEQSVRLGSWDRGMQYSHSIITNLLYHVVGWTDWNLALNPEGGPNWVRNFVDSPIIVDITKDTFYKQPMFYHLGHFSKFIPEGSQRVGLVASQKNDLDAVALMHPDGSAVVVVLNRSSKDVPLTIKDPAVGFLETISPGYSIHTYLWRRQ
Sequence of 3',5'-cyclic-AMP phosphodiesterase 4B (Homo sapiens) (Q07343 whole entry, looked up): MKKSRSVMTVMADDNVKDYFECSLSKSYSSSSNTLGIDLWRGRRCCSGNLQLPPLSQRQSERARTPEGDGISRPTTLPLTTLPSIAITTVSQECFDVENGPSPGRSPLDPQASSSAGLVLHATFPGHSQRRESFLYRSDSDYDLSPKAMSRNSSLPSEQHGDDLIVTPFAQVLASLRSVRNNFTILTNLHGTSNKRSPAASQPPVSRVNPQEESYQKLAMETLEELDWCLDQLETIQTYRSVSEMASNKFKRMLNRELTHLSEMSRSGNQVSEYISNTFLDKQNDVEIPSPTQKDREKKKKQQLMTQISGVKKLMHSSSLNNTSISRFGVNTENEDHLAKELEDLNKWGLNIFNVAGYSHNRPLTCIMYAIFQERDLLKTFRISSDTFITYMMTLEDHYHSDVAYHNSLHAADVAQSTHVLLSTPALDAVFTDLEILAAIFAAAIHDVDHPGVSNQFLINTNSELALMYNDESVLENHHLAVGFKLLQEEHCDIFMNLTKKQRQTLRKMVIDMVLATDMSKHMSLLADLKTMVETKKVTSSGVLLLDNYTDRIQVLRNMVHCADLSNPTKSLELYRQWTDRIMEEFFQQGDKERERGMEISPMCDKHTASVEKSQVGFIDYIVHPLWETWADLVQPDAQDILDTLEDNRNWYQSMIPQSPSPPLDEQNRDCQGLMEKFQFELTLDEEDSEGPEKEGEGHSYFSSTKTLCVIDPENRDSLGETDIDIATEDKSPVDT
Sequence of Cytochrome P450 1A2 (Homo sapiens) (P05177 whole entry, looked up): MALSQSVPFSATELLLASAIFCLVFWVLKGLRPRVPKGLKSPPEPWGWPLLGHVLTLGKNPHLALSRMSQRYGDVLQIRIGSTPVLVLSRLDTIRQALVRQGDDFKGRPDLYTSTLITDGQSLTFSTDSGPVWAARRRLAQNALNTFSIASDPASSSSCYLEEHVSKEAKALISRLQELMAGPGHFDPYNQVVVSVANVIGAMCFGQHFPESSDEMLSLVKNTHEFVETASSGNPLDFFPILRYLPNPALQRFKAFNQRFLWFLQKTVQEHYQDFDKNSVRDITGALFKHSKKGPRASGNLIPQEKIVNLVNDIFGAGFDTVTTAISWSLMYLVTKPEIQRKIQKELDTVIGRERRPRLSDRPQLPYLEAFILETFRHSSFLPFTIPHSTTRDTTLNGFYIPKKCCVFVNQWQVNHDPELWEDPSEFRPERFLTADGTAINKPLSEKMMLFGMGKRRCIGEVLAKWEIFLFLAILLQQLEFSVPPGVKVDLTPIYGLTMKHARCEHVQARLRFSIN
Sequence of Cytochrome P450 2C9 (Homo sapiens) (P11712 whole entry, looked up): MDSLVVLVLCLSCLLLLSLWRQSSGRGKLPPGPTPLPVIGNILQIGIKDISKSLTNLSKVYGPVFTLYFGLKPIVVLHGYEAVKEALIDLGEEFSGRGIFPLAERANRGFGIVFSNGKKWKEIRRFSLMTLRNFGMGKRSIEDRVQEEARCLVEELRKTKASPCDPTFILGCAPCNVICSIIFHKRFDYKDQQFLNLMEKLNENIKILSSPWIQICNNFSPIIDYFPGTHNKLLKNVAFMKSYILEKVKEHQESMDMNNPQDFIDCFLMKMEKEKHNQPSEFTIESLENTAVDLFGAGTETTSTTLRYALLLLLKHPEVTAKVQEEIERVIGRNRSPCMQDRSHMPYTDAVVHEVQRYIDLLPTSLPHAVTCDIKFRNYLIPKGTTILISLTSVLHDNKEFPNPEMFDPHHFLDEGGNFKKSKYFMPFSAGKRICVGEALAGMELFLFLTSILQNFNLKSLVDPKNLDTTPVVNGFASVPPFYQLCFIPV
Sequence of Ubiquitin carboxyl-terminal hydrolase 1 (Homo sapiens) (O94782 whole entry, looked up): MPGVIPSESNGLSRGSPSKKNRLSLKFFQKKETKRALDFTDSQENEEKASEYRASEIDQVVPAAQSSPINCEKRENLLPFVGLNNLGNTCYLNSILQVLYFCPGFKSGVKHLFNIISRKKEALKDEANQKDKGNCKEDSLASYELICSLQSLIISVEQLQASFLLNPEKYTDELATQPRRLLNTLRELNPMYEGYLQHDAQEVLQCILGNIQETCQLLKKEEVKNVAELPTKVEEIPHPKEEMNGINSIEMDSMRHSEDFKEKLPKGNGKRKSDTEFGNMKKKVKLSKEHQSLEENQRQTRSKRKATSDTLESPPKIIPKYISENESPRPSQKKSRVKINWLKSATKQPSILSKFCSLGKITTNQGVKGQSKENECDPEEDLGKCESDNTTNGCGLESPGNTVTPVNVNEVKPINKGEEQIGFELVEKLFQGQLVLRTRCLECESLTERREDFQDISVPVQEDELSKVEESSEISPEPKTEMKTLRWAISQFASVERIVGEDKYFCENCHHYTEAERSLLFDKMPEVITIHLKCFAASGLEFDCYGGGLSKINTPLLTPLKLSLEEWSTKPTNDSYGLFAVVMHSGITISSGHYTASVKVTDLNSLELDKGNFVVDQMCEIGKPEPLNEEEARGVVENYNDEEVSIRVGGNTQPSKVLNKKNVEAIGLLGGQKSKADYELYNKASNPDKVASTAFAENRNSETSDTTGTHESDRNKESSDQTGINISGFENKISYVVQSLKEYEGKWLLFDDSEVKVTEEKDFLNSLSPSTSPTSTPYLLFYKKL
Sequence of Dual specificity protein kinase CLK4 (Homo sapiens) (Q9HAZ1 whole entry, looked up): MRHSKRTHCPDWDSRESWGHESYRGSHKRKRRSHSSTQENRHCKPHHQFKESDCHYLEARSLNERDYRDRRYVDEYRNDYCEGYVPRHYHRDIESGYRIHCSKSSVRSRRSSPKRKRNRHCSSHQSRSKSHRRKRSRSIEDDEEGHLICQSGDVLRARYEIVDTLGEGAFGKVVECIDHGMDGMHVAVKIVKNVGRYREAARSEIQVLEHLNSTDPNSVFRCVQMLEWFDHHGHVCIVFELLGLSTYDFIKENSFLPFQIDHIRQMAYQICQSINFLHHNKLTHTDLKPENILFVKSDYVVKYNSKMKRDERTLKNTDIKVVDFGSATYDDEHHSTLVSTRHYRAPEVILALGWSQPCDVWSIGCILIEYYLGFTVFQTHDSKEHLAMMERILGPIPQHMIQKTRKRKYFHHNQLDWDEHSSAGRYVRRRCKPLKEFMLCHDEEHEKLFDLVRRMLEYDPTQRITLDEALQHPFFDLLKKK

With `COc1cccc(Nc2ncc3nc(-c4ccccc4)c(=O)n(C[C@H]4CCCO4)c3n2)c1`, the Potency in [1] was > 11.4 µM (inactive); in [4], > 9.22 µM (inactive); in experiment [5] it was > 46 µM (inactive); in [8] it was 39.8 µM (active). Further, the activity change, negative = inhibition in [2] was -8.66% (inactive). For the same compound, the activity, negative = inhibition in [3] was 4.51% (inactive). Moreover, in [6], the compound was called inactive. In addition, the Potency entry in [7] was “inactive”.
`COCCn1c(=O)c(-c2cc(F)cc(F)c2)nc2cnc(N3CCNCC3)nc21`: the Potency was > 11.4 µM (inactive) in [1]; 6.31 µM (active) in [9]; > 9.22 µM (inactive) in experiment [4]; > 46 µM (inactive) in experiment [5]; 1.26 µM (active) in experiment [10]. Further, the call in [6] was inactive. Also, the Potency entry in [7], in experiment [11] and in experiment [12] was “inactive” throughout.
Turning to `COc1ccc(CNc2ncnc3ccc(-c4cccc(C#N)c4)cc23)c(OC)c1`, the Potency was 3.16 µM (active) in experiment [9]; > 46 µM (inactive) in experiment [4]; > 46 µM (inactive) in [5]; 1.58 µM (active) in experiment [13]; 28.2 µM (active) in experiment [8]. Besides, the activity change, negative = inhibition is 16.5% (inactive) in [2] and -0.414% (inactive) in experiment [14] (at 57.5 µM (top of the series)). Besides, the activity, negative = inhibition in experiment [3] was -11.5% (inactive). In addition, in experiment [6], the call was inactive. In addition, the Potency entry in [11], in experiment [15] and in experiment [16] was “inactive” in each case. Further, the max response in [14] (measured here: cell count channel max response) is -6.85%; in experiment [14] (measured here: lipid channel max response) it was -11.4%.
For `Cc1nc(-c2coc3c(O)c(O)ccc3c2=O)cs1`, in experiment [17], the Potency entry is “inactive”.
As for `COCCn1c(=O)c(-c2ccccc2)nc2cnc(N3CCNCC3)nc21`, the Potency was > 11.4 µM (inactive) in experiment [1], > 9.22 µM (inactive) in experiment [4], > 46 µM (inactive) in experiment [5] and 3.16 µM (active) in experiment [18]. Moreover, in experiment [6], the compound was called inactive. Further, the Potency result in experiment [7] and in experiment [12] was “inactive” throughout.
